The full list was thinned out, with hits kept by preference.
C diff growth = blocks growth of Clostridium difficile | Clostridium difficile clinical isolate growth, OD600, 24 h; active compounds read low | growth activity, negative = inhibition, % at 16 µg/mL (by protocol) | 86,000 tested, 0.25% active | AID 1259249;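 active means mean growth activity at or below -80% and every replicate also at or below -80%; inconclusive means mean at or below -80% but some replicate above -80%; inactive means mean growth activity above -80%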
T cruzi growth-1 = inhibitors of T. cruzi proliferation. 77,000 tested, 5.9% active. T. cruzi beta-gal in NIH3T3, GalScreen luminescence, 90 h. inhibition, % at 8.34 µM. AID 624255;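 active means mean inhibition above about 93%, with at least 55% of replicates each passing it, limit read from the data, passing the limit was not always enough; inconclusive means only one of those two conditions holds; inactive means neither condition holds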
T cruzi growth-2 = blocks T. cruzi growth in NIH3T3 host cells; 5,600 tested, 72% active; inhibition, % at 8.35 µM; shares compounds with T cruzi growth-1; T. cruzi beta-gal in NIH3T3, GalScreen luminescence, 90 h; AID 651739;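 active means mean replicate inhibition above about 95% and at least 55% of replicates individually reaching it, limit read from the data; inconclusive means only one of the two criteria is met; inactive means neither criterion is met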
T cruzi growth-3 = blocks T. cruzi growth in NIH3T3 host cells; shares compounds with T cruzi growth-1; 5,600 tested, 21% active; T. cruzi beta-gal in NIH3T3, GalScreen luminescence, 90 h; AID 651740; inhibition, % at 2.09 µM;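 active means mean inhibition above about 95%, with at least 55% of replicates also reaching it, limit read from the data; inconclusive means meets just one of the two conditions; inactive means meets neither condition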
NIH3T3 tox = NIH/3T3 (mouse) viability loss. shares compounds with T cruzi growth-1. 5,600 tested, 14% active. cytotoxicity (signal decrease), % at 8.35 µM. NIH/3T3 viability, CellTiter-Glo ATP luminescence, 90 h;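 active means mean signal decrease across replicates above about 35% based on untreated-well scatter, with enough replicates individually passing, limit read from the data; inconclusive means no rule stated though some were filed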
3T3 cytotox 2 = cytotoxicity in mouse NIH/3T3 fibroblasts; shares compounds with T cruzi growth-1; NIH/3T3 viability, CellTiter-Glo ATP luminescence, 90 h; inhibition, % at 24.9 µM; 5,600 tested, 56% active; AID 651744;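 active means mean loss of cell viability signal at or above a set limit, and enough replicates individually reaching it; inconclusive means meets only the mean limit or only the replicate share; inactive means meets neither condition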
Numbers stand for hits; n = inactive; u = inconclusive; x = not tested or not shown.

SMILES | C diff growth | T cruzi growth-1 | T cruzi growth-2 | T cruzi growth-3 | NIH3T3 tox | 3T3 cytotox 2
C[C@@H]1CN([C@@H](C)CO)S(=O)(=O)c2ccc(C#CC3CC3)cc2O[C@@H]1CN(C)C(=O)c1cccc(F)c1 | n | x | x | x | x | x
C[C@H]1CN([C@@H](C)CO)C(=O)Cc2cc(NS(=O)(=O)c3ccc(Cl)cc3)ccc2O[C@@H]1CN(C)Cc1ccc2c(c1)OCO2 | n | 106.9 | 97.8 | n | n | n
COc1ccc(C#Cc2cnc3c(c2)C(=O)N([C@@H](C)CO)C[C@@H](C)[C@H](CN(C)C(=O)Nc2cccc(OC)c2)O3)cc1 | n | u | 110 | n | n | n
C[C@H]1CN([C@@H](C)CO)C(=O)c2cc(/C=C/c3ccccc3)cnc2O[C@@H]1CN(C)S(=O)(=O)c1ccccc1F | n | 126.4 | 103.9 | n | n | 37.0
C/C=C/c1ccc([C@@H]2[C@@H](CO)N3CCCCN(S(=O)(=O)c4cccs4)C[C@H]23)cc1 | n | n | x | x | x | x
CN(C)C(=O)c1ccc(-c2ccc([C@@H]3[C@@H](CO)N(C(=O)C4CCCCC4)[C@H]3C#N)cc2)cc1 | n | n | x | x | x | x
C[C@@H]1CN([C@@H](C)CO)S(=O)(=O)c2ccc(C#Cc3ccccc3)cc2O[C@H]1CN(C)C(=O)C1CC1 | n | n | x | x | x | x
O=C(C1CC1)N1C[C@@H]2[C@H](c3ccccc31)[C@@H](CO)N2Cc1ccccc1Cl | n | n | x | x | x | x
O=C(Cc1ccccc1)N1CC[C@@H]2[C@H]1c1cc(C#Cc3ccccc3)ccc1N[C@@H]2CO | n | 105 | n | n | n | 106
CN(C)C(=O)c1ccc(-c2ccc([C@@H]3[C@@H](CO)N(C(=O)C4CC4)[C@H]3C#N)cc2)cc1 | n | n | x | x | x | x
C[C@@H]1CN([C@H](C)CO)C(=O)c2cc(C#CC3(O)CCCC3)cnc2O[C@@H]1CN(C)S(C)(=O)=O | n | n | x | x | x | x
C[C@H]1CCCCO[C@@H](CN(C)CC2CCCCC2)[C@@H](C)CN([C@@H](C)CO)C(=O)c2cc(NC(=O)c3ccccc3)ccc2O1 | n | n | x | x | x | x
Cc1ccc(S(=O)(=O)N(C)C[C@H]2Oc3ccc(NC(=O)NC4CCCCC4)cc3CC(=O)N([C@H](C)CO)C[C@@H]2C)cc1 | n | n | x | x | x | x
C[C@@H]1CN([C@H](C)CO)C(=O)c2cc(/C=C/c3ccccc3)cnc2O[C@H]1CN(C)C(=O)C1CC1 | x | n | x | x | x | x
O=S(=O)(Cc1ccccc1)N1CCCCN2[C@@H](CO)[C@@H](c3ccc(-c4ccccc4)cc3)[C@@H]2C1 | n | 99 | 103 | n | n | 107
CN1C(=O)c2cc(NC(=O)c3ccc(F)c(F)c3)ccc2OC[C@H]2O[C@@H](CC(=O)N[C@@H]3CCN(Cc4ccccc4)C3)CC[C@@H]21 | n | 98 | n | n | n | n
O=C(c1ccccc1)N1CC[C@@H]2[C@H]1c1cc(C#Cc3ccccc3F)ccc1N[C@@H]2CO | n | 103.9 | 111.7 | n | n | n
C[C@@H]1CN([C@@H](C)CO)S(=O)(=O)c2ccc(C#CC3CC3)cc2O[C@@H]1CN(C)C(=O)c1ccccc1 | n | n | x | x | x | x
COc1ccc(NC(=O)Nc2ccc3c(c2)C(=O)N([C@H](C)CO)C[C@@H](C)[C@H](CN(C)C(=O)NC2CCCCC2)OCCCC[C@H](C)O3)cc1 | n | n | x | x | x | x
Cc1ccc(S(=O)(=O)N(C)C[C@H]2Oc3ccc(NC(=O)Cn4cnnn4)cc3C(=O)N([C@@H](C)CO)C[C@H]2C)cc1 | n | n | x | x | x | x
COc1ccc(C#Cc2ccc3c(c2)[C@@H]2[C@@H](CCN2C(=O)C2CCC2)[C@H](CO)N3)cc1 | n | x | x | x | x | x
CC(C)NC(=O)N(C)C[C@@H]1Oc2cc(Br)ccc2S(=O)(=O)N([C@H](C)CO)C[C@@H]1C | n | n | x | x | x | x
C[C@H]1CN([C@@H](C)CO)C(=O)Cc2cc(NC(=O)CCCCCC(=O)Nc3ccccc3N)ccc2O[C@@H]1CN(C)Cc1ccc(Cl)c(Cl)c1 | n | n | x | x | x | x
C[C@@H]1CN([C@H](C)CO)S(=O)(=O)c2ccc(-c3ccc(C#N)cc3)cc2O[C@@H]1CN(C)Cc1cccc(F)c1 | n | x | x | x | x | x
O=C(CN1CCOCC1)N1CCCCN2[C@H](CO)[C@@H](c3ccc(C#Cc4ccccc4)cc3)[C@@H]2C1 | n | n | x | x | x | x
SMILES | C diff growth | T cruzi growth-1 | T cruzi growth-2 | T cruzi growth-3 | NIH3T3 tox | 3T3 cytotox 2
C[C@@H]1CN([C@@H](C)CO)C(=O)c2cccc(NC(=O)Nc3ccc(F)cc3)c2O[C@@H]1CN(C)Cc1ccc(Oc2ccccc2)cc1 | x | n | x | x | x | x
CCCC(=O)Nc1ccc2c(c1)OC[C@H](C)N(C(=O)CC)C[C@@H](C)[C@@H](OC)CN(C)C2=O | x | n | x | x | x | x
C[C@@H]1CN([C@@H](C)CO)C(=O)Cc2cc(NC(=O)Cc3ccccc3)ccc2O[C@@H]1CN(C)CC1CC1 | n | n | x | x | x | x
Cc1ccc(S(=O)(=O)Nc2ccc3c(c2)C(=O)N([C@@H](C)CO)C[C@@H](C)[C@@H](CN(C)C(=O)Nc2ccc(C(F)(F)F)cc2)OCCCC[C@@H](C)O3)cc1 | n | 98 | 104 | 112 | n | n
C/C=C/c1ccc([C@@H]2[C@H](CO)N(C(=O)CN(C)C)C23CN(C(=O)C2CCOCC2)C3)cc1 | n | x | x | x | x | x
C[C@@H]1CN([C@H](C)CO)C(=O)c2cccc(NC(=O)c3nc4ccccc4s3)c2O[C@@H]1CN(C)Cc1ccccc1 | n | u | 100 | n | n | n
COc1ccc2c3c([nH]c2c1)[C@H](CO)N(C(=O)CN(C)C)CC31CCN(CC2CCCCC2)CC1 | n | x | x | x | x | x
CCC(=O)N(C)C[C@H]1N[C@@H](CO)[C@H]1c1ccc(-c2cccc(C#N)c2)cc1 | n | x | x | x | x | x
COc1cc(CN2CC3(CN(S(=O)(=O)c4cccc(F)c4)C3)c3c([nH]c4cc(OC)ccc34)[C@H]2CO)cc(OC)c1 | n | x | x | x | x | x
C[C@@H]1CN([C@@H](C)CO)C(=O)c2cc(/C=C/c3ccccc3)cnc2O[C@H]1CN(C)S(=O)(=O)c1ccccc1F | n | 123.4 | 108.1 | n | n | u
C[C@@H]1CCCCO[C@H](CN(C)Cc2ccc(C(F)(F)F)cc2)[C@@H](C)CN([C@H](C)CO)C(=O)c2cc(NS(=O)(=O)c3ccc(Cl)cc3)ccc2O1 | n | 111.0 | 104.7 | n | n | 103.7
CNC(=O)C[C@H]1CC[C@@H]2[C@@H](COc3ccc(NC(=O)Nc4cccc(C)c4)cc3C(=O)N2C)O1 | n | n | x | x | x | x
CCCC#Cc1ccc([C@H]2[C@@H](CO)N(C(=O)C3CCCC3)[C@H]2C#N)cc1 | n | 105 | 116 | n | n | 28
Cc1ccc(S(=O)(=O)Nc2ccc3c(c2)C(=O)N([C@@H](C)CO)C[C@H](C)[C@@H](CN(C)C(=O)Nc2ccc(C(F)(F)F)cc2)OCCCC[C@@H](C)O3)cc1 | n | n | x | x | x | x
C[C@@H]1CN([C@@H](C)CO)C(=O)c2cc(NC(=O)Nc3cccc4ccccc34)ccc2O[C@H]1CN(C)C(=O)Nc1cccc2ccccc12 | n | n | x | x | x | x

Assay outcomes (PubChem)
